Measurements as given in PubChem BioAssay (Tox21).
Inconclusive results are not listed. Active and inactive are the calls of the source. Unless noted, calls come from the whole dose curve; as a rule, active = well fitted curve in the direction sought with a large enough effect in the repeat runs; inconclusive = weak or mixed curves; inactive = no such curve, though single readings can be large; an effect the other way counts as inactive or inconclusive.

Key:
[1] = qHTS assay to identify small molecule antagonists of the estrogen related receptor (ERR) signaling pathway from Tox21 library - cell viability counter screen (AID 1224834); note: nearly all actives have a fitted effect of over 30% in size
Outline: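 ERR reporter cells, 2,000 per well, rested 6 h, then exposed to compound in DMSO for 17.5 hours at 37 C. Viability read as fluorescence after 30 min with CellTiter-Fluor.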

[2] = target: Luciferin 4-monooxygenase (Photinus pyralis) (UniProt P08659); assay: qHTS assay to identify small molecule inhibitors of firefly luciferase (AID 1224835); note: series mostly up to about 120 µM; nearly all actives have a fitted effect of over 25% in size
Outline: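 Biochemical qHTS: compounds run as interplate titrations against purified firefly enzyme, with D-luciferin and ATP each at its KM concentration. Light output recorded by CCD imaging.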

[3] = qHTS assay to identify small molecule agonists of the constitutive androstane receptor (CAR) signaling pathway - cell viability counter screen (AID 1224836); note: series mostly up to about 92 µM; nearly all actives have a fitted effect of over 45% in size
Outline: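 Viability read-out: CellTiter-Fluor fluorescence after 23 h compound exposure at 37 C/5% CO2 in double-stable HepG2-CYP2B6-hCAR cells, with PK11195 present at 0.75 uM final; compounds tested in 15-point titration.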

[4] = qHTS assay to identify small molecule antagonists of the constitutive androstane receptor (CAR) signaling pathway - cell viability counter screen (AID 1224837); note: series mostly up to about 92 µM; nearly all actives have a fitted effect of over 45% in size
Outline: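 HepG2 cells stably carrying hCAR and CYP2B6-2.2kb reporter, stimulated with 50 nM CITCO and compounds at 15 concentrations for 23 h at 37 C. Viability measured by CellTiter-Fluor fluorescence.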

[5] = target: Nuclear receptor subfamily 1 group I member 3 (Homo sapiens) (UniProt Q14994); assay: qHTS assay to identify small molecule antagonists of the constitutive androstane receptor (CAR) signaling pathway (AID 1224838); note: nearly all actives have a fitted effect of over 40% in size
Outline: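 HepG2 cells stably carrying hCAR and a CYP2B6-2.2kb luciferase reporter, seeded 4 hrs before compound (15 concentrations). Stimulated with 50 nM CITCO for 24 hr at 37 C. ONE-Glo luminescence read after 30 min at room temperature.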

[6] = target: Nuclear receptor subfamily 1 group I member 3 (Homo sapiens) (UniProt Q14994); assay: qHTS assay to identify small molecule agonists of the constitutive androstane receptor (CAR) signaling pathway (AID 1224839); note: series mostly up to about 92 µM; nearly all actives have a fitted effect of over 15% in size
Outline: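 Luminescence read-out (ONE-Glo, 30 min, room temperature) from double-stable HepG2-CYP2B6-hCAR cells exposed 24 h to 15-point compound series in presence of 0.75 uM PK11195 final.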

[7] = qHTS assay to identify small molecule antagonists of the estrogen related receptor signaling pathway with the pleiotropic PPARgamma coactivator (PGC) from Tox21 10K library - cell viability counter screen (AID 1224840; active = well fitted cell-killing curve with a large enough effect in the repeat runs, not every such curve was filed as active; note: nearly all actives have a fitted effect of over 40% in size)
Outline: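 PGC/ERR cells (2,000/well) plated 6 h, then compound-treated for 17.5 h at 37 C. Viability measured by CellTiter-Fluor fluorescence after 30 min at 37 C, multiplexed with the pathway assay.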

[8] = qHTS assay to identify small molecule antagonists of the estrogen related receptor signaling pathway with the pleiotropic PPARgamma coactivator (PGC) from Tox21 10K library (AID 1224841; call rule not given here; note: series mostly up to about 92 µM; actives are mostly falling curves and most rising ones were filed inactive; nearly all actives have a fitted effect of over 50% in size)
Outline: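 PGC/ERR cell line, 2,000 cells/well, pre-incubated 6 hours at 37 C, then exposed to compounds for 18 hours at 37 C; luciferase read with One-Glo luminescence after 30 min at room temperature.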

[9] = qHTS assay to identify small molecule agonists of the estrogen related receptor signaling pathway with the pleiotropic PPARgamma coactivator (PGC) from Tox21 10K library (AID 1224842); note: nearly all actives have a fitted effect of over 15% in size
Outline: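 PGC/ERR reporter cell line, 2,000 cells per well, incubated 6 h at 37 C before 23 nL compound in DMSO was added. After 18 h at 37 C, One-Glo luminescence read following 30 min at room temperature.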
% is set by controls: 0 for no effect and ±100 for the full control effect.

Luciferin 4-monooxygenase (Photinus pyralis), sequence (P08659 whole entry, looked up): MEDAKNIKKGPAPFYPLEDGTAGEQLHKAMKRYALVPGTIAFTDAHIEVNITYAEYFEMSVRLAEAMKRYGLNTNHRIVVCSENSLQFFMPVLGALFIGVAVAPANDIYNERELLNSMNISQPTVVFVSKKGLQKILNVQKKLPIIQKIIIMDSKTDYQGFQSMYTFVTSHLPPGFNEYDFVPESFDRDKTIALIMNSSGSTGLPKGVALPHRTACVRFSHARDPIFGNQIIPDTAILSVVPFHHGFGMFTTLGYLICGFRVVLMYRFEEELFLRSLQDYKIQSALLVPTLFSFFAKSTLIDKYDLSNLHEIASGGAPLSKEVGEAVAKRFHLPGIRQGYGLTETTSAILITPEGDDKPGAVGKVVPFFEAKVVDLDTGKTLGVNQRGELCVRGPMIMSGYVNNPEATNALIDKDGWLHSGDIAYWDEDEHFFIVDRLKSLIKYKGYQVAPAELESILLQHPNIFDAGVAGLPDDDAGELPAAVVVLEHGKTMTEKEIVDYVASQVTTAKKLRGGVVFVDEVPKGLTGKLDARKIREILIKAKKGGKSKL
Nuclear receptor subfamily 1 group I member 3 (Homo sapiens), sequence (Q14994 whole entry, looked up): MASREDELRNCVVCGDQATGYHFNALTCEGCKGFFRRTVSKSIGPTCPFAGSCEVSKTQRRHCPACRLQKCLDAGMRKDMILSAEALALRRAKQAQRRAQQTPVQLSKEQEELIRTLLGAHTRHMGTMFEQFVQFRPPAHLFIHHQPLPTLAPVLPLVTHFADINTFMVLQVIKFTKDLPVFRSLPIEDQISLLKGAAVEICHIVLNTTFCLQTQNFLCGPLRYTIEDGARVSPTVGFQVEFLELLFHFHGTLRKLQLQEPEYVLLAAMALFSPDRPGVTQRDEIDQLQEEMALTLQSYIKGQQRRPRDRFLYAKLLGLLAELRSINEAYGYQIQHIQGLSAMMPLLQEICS

FC(F)(F)C(F)(F)C(F)(F)C(F)(F)C(F)(F)C(F)(F)C(F)(F)C(F)(F)Br
inactive: Potency [1] | Potency [2] | Potency [3] | Potency [4] | Potency [5] | Potency [6] | Potency [7] | Potency [8] | Potency [9]

O=C(O)c1ccccc1Nc1cc(Cl)ccc1C(=O)O
inactive: viability change, negative = cytotoxic [1] -1.64% [at 19 µM] | activity change, negative = inhibition [2] -7.25% [at 23.6 µM] | viability change, negative = cytotoxic [3] -10% [at 19 µM] | activity change, negative = cytotoxicity [4] -10.7% [at 19 µM] | activity, negative = inhibition [5] -20% [at 19 µM] | activation [6] -3.13% [at 19 µM] | viability change, negative = cytotoxic [7] -4.89% [at 19 µM] | activity, negative = inhibition [8] 1.12% [at 19 µM] | activation [9] 0.171% [at 19 µM]

CCCCCCCCCC#N
inactive: Potency [1] | Potency [2] | Potency [3] | Potency [4] | Potency [5] | Potency [6] | Potency [7] | Potency [8]

CC(C)=CCCC(C)CCOC=O (stereo not given)
inactive: Potency [1] | Potency [2] | Potency [3] | Potency [4] | Potency [5] | Potency [6] | Potency [7]

Cn1cnc2c(F)c(Nc3ccc(Br)cc3Cl)c(C(=O)NOCCO)cc21
inactive: Potency [1] | Potency [2] | Potency [3] | Potency [4] | Potency [5] | Potency [6] | Potency [7] | Potency [8] | Potency [9]

CC(C)(CO)[C@@H](O)C(=O)NCCC(=O)O
inactive: Potency [1] | Potency [2] | Potency [3] | Potency [4] | Potency [5] | Potency [6] | Potency [7] | Potency [8] | Potency [9]

CCCCNCCCC
inactive: Potency [1] | Potency [2] | Potency [3] | Potency [4] | Potency [5] | Potency [6] | Potency [7] | Potency [8] | Potency [9]

CO[C@@]1(NC(=O)CSCC#N)C(=O)N2C(C(=O)O)=C(CSc3nnnn3C)CS[C@@H]21
inactive: Potency [1] | Potency [2] | Potency [3] | Potency [4] | Potency [5] | Potency [6] | Potency [7]

O=C(Cl)c1cccc([N+](=O)[O-])c1
inactive: Potency [1] | Potency [2] | Potency [3] | Potency [4] | Potency [5] | Potency [6] | Potency [7] | Potency [8]

Nc1cccc(S(=O)(=O)O)c1
inactive: Potency [1] | Potency [2] | Potency [3] | Potency [4] | Potency [5] | Potency [6] | Potency [7]

CCN(CC)C(=O)N(CC)CC
inactive: Potency [1] | Potency [2] | Potency [3] | Potency [4] | Potency [5] | Potency [6] | Potency [7]

COC(=O)/C=C(/C)N
inactive: Potency [1] | Potency [2] | Potency [3] | Potency [4] | Potency [5] | Potency [6] | Potency [7] | Potency [8] | Potency [9]

COc1nc(C)nc(NC(=O)NS(=O)(=O)c2ccccc2OCCCl)n1
inactive: Potency [1] | Potency [2] | Potency [3] | Potency [4] | Potency [5] | Potency [6] | Potency [7] | Potency [8]

CCCCCCCOC(=O)CCC
inactive: Potency [1] | Potency [2] | Potency [3] | Potency [4] | Potency [5] | Potency [6] | Potency [7] | Potency [8]

CCOC(=O)C1CC(=O)C(=C(O)C2CC2)C(=O)C1 (stereo not given)
inactive: Potency [1] | Potency [2] | Potency [3] | Potency [4] | Potency [5] | Potency [6] | Potency [7] | Potency [8] | Potency [9]

Cc1ccc(C=O)s1
inactive: Potency [1] | Potency [2] | Potency [3] | Potency [4] | Potency [5] | Potency [6] | Potency [7] | Potency [8] | Potency [9]

FC(F)(F)c1ccccc1
inactive: Potency [1] | Potency [2] | Potency [3] | Potency [4] | Potency [5] | Potency [6] | Potency [7] | Potency [8]

O=C(O)[C@@H]1CSCN1
inactive: Potency [1] | Potency [2] | Potency [3] | Potency [4] | Potency [5] | Potency [6] | Potency [7]

COc1ccccc1OCC(O)COC(N)=O (stereo not given)
inactive: Potency [1] | Potency [2] | Potency [3] | Potency [4] | Potency [5] | Potency [6] | Potency [7] | Potency [8] | Potency [9]

N#CSCC(=O)O
inactive: Potency [1] | Potency [2] | Potency [3] | Potency [4] | Potency [5] | Potency [6] | Potency [7] | Potency [8] | Potency [9]

CCCCCCCCOC(=O)CCCCCCCCC(=O)OCCCCCCCC
inactive: Potency [1] | Potency [2] | Potency [3] | Potency [4] | Potency [6] | Potency [7] | Potency [8]

C[C@@H]1CN(c2c(F)c(N)c3c(=O)c(C(=O)O)cn(C4CC4)c3c2F)C[C@H](C)N1
inactive: viability change, negative = cytotoxic [1] -1.89% [at 19 µM] | activity change, negative = inhibition [2] 0.766% [at 23.6 µM] | viability change, negative = cytotoxic [3] -2.59% [at 19 µM] | activity change, negative = cytotoxicity [4] 0.653% [at 19 µM] | viability change, negative = cytotoxic [7] -4.64% [at 19 µM]

CCCCNc1ccc(C(=O)OCCN(CC)CC)cc1
inactive: Potency [1] | Potency [2] | Potency [3] | Potency [4] | Potency [5] | Potency [7] | Potency [8]

C1CSCCS1
inactive: Potency [1] | Potency [2] | Potency [3] | Potency [4] | Potency [6] | Potency [7] | Potency [8] | Potency [9]

CN(C)Cc1ccccc1
inactive: Potency [1] | Potency [2] | Potency [3] | Potency [4] | Potency [7]

OCCN(CCO)c1ccccc1
inactive: Potency [1] | Potency [2] | Potency [3] | Potency [4] | Potency [7]

O=c1[nH]c(=O)n([C@H]2C[C@H](O)[C@@H](CO)O2)cc1C(F)(F)F
inactive: Potency [1] | Potency [2] | Potency [3] | Potency [4] | Potency [6] | Potency [7] | Potency [8] | Potency [9]
